Measurements from the supplement of paper PMC6555819.

What was measured:
Test in all cases: PBM binding z-score (relative to random genomic background probes); higher = stronger binding; sequences stand for … in GC…GCGATTGACAGCGTAGAATGAAGG
[1] = test system: RARb homodimer (NR concentration 270 nM)
Summary of the method: (§1)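 Random background probes are the reference for binding z-scores. These scores derive from regression-normalized fluorescence on custom Agilent 4×180K protein-binding microarrays incubated 1 h with ligand-free nuclear receptor dimers. Binding was detected with antibodies against each partner (one per run).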

[2] = test system: RARg:RXRa (NR concentration 270 nM, RXRa partner concentration 90 nM)
Summary of the method: as §1

[3] = test system: RARg homodimer (NR concentration 270 nM)
Summary of the method: as §1

[4] = test system: RXRa DBDmut IVT, anti-RXR (DBD mutation: RXRa K156A/R161A, NR concentration 90 nM)
Summary of the method: as §1

[5] = test system: RXRa homodimer (NR concentration 180 nM)
Summary of the method: as §1

[6] = test system: THRa:RXRa (NR concentration 90 nM, RXRa partner concentration 90 nM)
Summary of the method: as §1

[7] = test system: THRa homodimer (NR concentration 90 nM)
Summary of the method: as §1

[8] = test system: VDR:RXRa (NR concentration 270 nM, RXRa partner concentration 90 nM)
Summary of the method: as §1

[9] = test system: VDR homodimer (NR concentration 270 nM)
Summary of the method: as §1

Row | Sequence | PBM binding z-score [1] | PBM binding z-score [2] | PBM binding z-score [3] | PBM binding z-score [4] | PBM binding z-score [5] | PBM binding z-score [6] | PBM binding z-score [7] | PBM binding z-score [8] | PBM binding z-score [9]
1 | CGTCCAAGGTCAAAGTCAGTGAAAGAGACTCGAA | 3.32 | 5.86 | 6.34 | 3.91 | 5.95 | 3.5 | 1.72 | 3.77 | 2.46
2 | ATCTCTAGGTAACAAGTTGAGTGAAAGAGAGGAC | 0.79 | 0.858 | 0.91 | -0.013 | 0.381 | 1.41 | 0.716 | 0.415 | 0.639
3 | CCTGCTAGGTCAATGGTCAGCTACAGCAGCTCGC | 2.95 | 3.82 | 4.13 | 1.74 | 2.49 | 2.19 | 1 | 0.991 | 0.15
4 | CCGACTGGGACAAAGGTTACCATACTCAGTACGA | 1.88 | 2.42 | 1.43 | 0.478 | 2.21 | 1.75 | 0.208 | 1.14 | -0.0207
5 | GCATATTGGTAATACAAGGTGAAAGTCCGATTGT | 0.603 | 0.0948 | 0.327 | 0.349 | 0.367 | 2.39 | 1 | -0.16 | -0.108
6 | CGTCCAAGGTCACTGCTAGGTCAGTGAAAGCATT | 4.78 | 7.45 | 7.04 | 3.66 | 5.2 | 4.48 | 3.39 | 5.09 | 3
7 | ACAGACAGGTGATGAAGGTAACTGAGGCTATCAT | 0.244 | 0.321 | 0.603 | -0.383 | 0.305 | 1.33 | -0.0787 | 0.346 | -0.259
8 | TCATATAGGTAAAAAGGTGAAAGTCCGTAAGTTA | 2.04 | 2.48 | 1.06 | 1.71 | 2.42 | 1.55 | 0.644 | 1.61 | 0.718
9 | GGAACGAGGGCATTTGAGTTGATAGCATGGCGAT | 0.691 | 1.17 | 1.29 | 3.42 | 0.881 | 3.57 | -0.202 | 4.22 | 3.57
10 | ATCTCTAGGTAAGGATAGTTCAGTGAATGCAAAT | 1.05 | 0.45 | 0.907 | 0.233 | -0.127 | 1.21 | 0.86 | 0.733 | 0.73
11 | TGAATGAGGTTCTAAGATCAGGGAACGTTGCAAA | -0.907 | -0.113 | -0.275 | -0.623 | -0.155 | -0.125 | -0.86 | -0.428 | -0.351
12 | ACTCGGAGGACTAAGGTCAGAGCTACGCCAGTGA | 3.15 | 2.89 | 2.54 | 0.168 | 2.34 | 3.35 | 2.6 | 1.65 | 0.805
13 | CCTCGGTGGACAACAGGAGGTCAGAGCTGCCAGA | 2.99 | 2.06 | 1.73 | -0.87 | 1.64 | 1.97 | 0.341 | 1.07 | 0.396
14 | TGAATGAGGTTAAACATCAGGGAACGTGGCGTCG | 0.708 | 2.37 | 1.44 | 1.35 | 3.15 | 2.65 | 0.474 | 1.87 | 0.833
15 | CCTTACGGGTCACAAGGTTATAGCACGACGAGCG | 3.71 | 5.7 | 4.75 | 1.18 | 6.05 | 3.26 | 0.935 | 4.37 | 1.54
16 | CTGACTGGGGCATAAGGTTACCATAAGCCAGCCC | 1.92 | 1.99 | 1.46 | -0.277 | 1.4 | 2.42 | 1.35 | 0.451 | -0.328
17 | CGAACTTGGTCAAGGACAGTGAATCTCCGCACGC | 0.692 | 0.479 | 1.1 | 0.243 | 0.275 | 1.89 | 1.37 | -0.245 | -0.254
18 | GCTTACGGGTCAAAGGTTATAGCTTGAATAGAAT | 3.13 | 6.69 | 4.63 | 2.37 | 8.87 | 3.57 | -0.0839 | 5.25 | 1.45
19 | TCTTGTAGCTCAAGCAGGTTAAGAAAGCCTGAGT | -0.116 | -0.427 | -0.42 | 0.0335 | -0.207 | 0.103 | -1.07 | -0.0447 | -0.763
20 | CCTGCTAGGTCATTGGTCAGCTAAAGCAGCTCGC | 3.25 | 3.88 | 4.43 | 3.02 | 2.61 | 2.79 | 1.24 | 2.1 | 1.27
21 | GATACAGGGTCAAGGCCAGAGTCCGCGTATTGAT | 3.62 | 5.35 | 4.89 | 1.91 | 5.5 | 3.52 | 1.37 | 4.32 | 1.73
22 | AGCTCTAGGTAACAAGTTCAGTGAAAGAGAGGAC | 1.92 | 1.12 | 1.23 | 0.916 | 0.551 | 1.49 | 0.681 | 1.94 | 2.64
23 | CCGAGTAGTTTATGGGGCATTCAGGCAACGGTGA | 0.512 | -0.0698 | 0.182 | 0.904 | -0.158 | 0.238 | 0.0882 | -0.229 | 0.37
24 | ATACCAACGTGATCGTGAGGTCGTTGATACTAAC | 0.904 | 0.317 | 0.269 | 0.532 | 0.915 | 2.36 | 1.73 | 1.8 | 2.32
25 | GCTGCTAGGTCAGGTTGGTCAGCTGACGGGTACG | 2.62 | 2.79 | 3.56 | 0.752 | 1.09 | 1.81 | 0.492 | 0.533 | 0.505
26 | ATCTCTAGGTAAGTCTCAGTTCAGTGAAGAACGC | 1.02 | 0.158 | 0.271 | 0.813 | 0.0582 | 1.07 | 1.23 | 0.65 | 1.72

Row | Sequence | PBM binding z-score [1] | PBM binding z-score [2] | PBM binding z-score [3] | PBM binding z-score [4] | PBM binding z-score [5] | PBM binding z-score [6] | PBM binding z-score [7] | PBM binding z-score [8] | PBM binding z-score [9]
27 | GCTAGCCGGCCATTTGGGTCACTCAATGACGGGC | 1.75 | 0.912 | 1.1 | -0.739 | 0.725 | 1.62 | 0.719 | 0.203 | 0.157
28 | ATCTCTAGGTAATAGTTCAGTGAATCCCGAGGAT | 1.24 | 0.897 | 1.33 | 0.172 | 0.482 | 0.745 | 0.701 | 0.188 | 0.41
29 | CCTAGTTGGTCTAGGTCACACACGCTATAGGTAC | 3 | 2.36 | 2.69 | 0.925 | 1.88 | 2.99 | 2.78 | 1.42 | 1.78
30 | AATACAGGGTCGTCGTAGGCCAGAGTACGCACAG | 1.42 | 2.13 | 1.29 | 1.76 | 2.81 | 3.4 | 0.245 | 2.62 | 1.78
31 | GCGGCTGGGGCAAAGCAGGTTACCATAAGGTTGG | 1.19 | 0.368 | 0.921 | -0.596 | 0.116 | 3.18 | 0.108 | 0.192 | -0.402
32 | ATCGAAACGTCGAAGGTGAGTATACCCACCCGAA | -0.0717 | 0.382 | 0.461 | -1.07 | 0.361 | 0.0237 | -0.567 | -0.229 | -0.497
33 | GGAACGAGGGCCAAGTTGATAGCATCTGTCGACG | -0.0615 | 0.0796 | 0.46 | 0.125 | 0.105 | -0.432 | -0.99 | -0.379 | -0.364
34 | TCTTGTAGATCAAGCAGGTGAAGAAAGCCTGAGT | -0.296 | -0.262 | -0.325 | 0.591 | 0.0351 | -0.0555 | -0.319 | 0.0815 | -0.154
35 | AGAAAGAGGTTACCAAAGATCAGGGAAACGCTTG | 1.03 | 2.51 | 1.84 | 0.282 | 3.17 | 1.91 | -0.577 | 1.3 | -0.0812
36 | ACTATTAGTTGAGACTAGGGCAACCGATAGGTTG | 0.465 | 0.376 | 0.586 | -0.0472 | 0.0824 | 1.25 | -0.533 | -0.386 | -0.353
37 | CAAACTAGGTAAAGAGGTCAAAGTCCGCTTCCCG | 4.1 | 5.02 | 4 | 2.13 | 5.62 | 3.75 | 1.47 | 4.92 | 4.05
38 | GGAACGAGGGCAAGTTGATAGTAGAGTTTGATGG | 1.75 | 1.54 | 2.17 | 2.51 | 0.814 | 1.36 | 0.454 | 1.34 | 2.31
39 | GCAATTAGTTGAAAGGGCAACCGAATGATTCTCG | 2 | 1.14 | 1.24 | 0.685 | 1.25 | 0.471 | -0.13 | 0.238 | 0.159
40 | ACTAGCCGGCCAAGGGTCACTCAAGATTAGTCCG | 3.6 | 3.96 | 3.47 | -0.0861 | 3.65 | 2.5 | 0.383 | 2.59 | 0.509
41 | AGAACGAGGGCACGCTGAGTTTATAGCAGAGTAG | 1.45 | 2.31 | 2.32 | 2.18 | 1.5 | 2.15 | -0.111 | 3.94 | 4.06
42 | CGTCCTAGGTCATAGGAGGTCAGTGAAGACAGAT | 4.83 | 5.44 | 5.84 | 2.08 | 4.28 | 5.13 | 1.73 | 5.59 | 2.29
43 | TCTTGTACATCAGCAGGTTAAGAAAGCTGGCCAA | 0.266 | 0.217 | -0.00852 | 0.924 | 0.606 | 0.455 | -0.157 | 0.622 | 0.111
44 | CGAAGTAGGTCATTGACAGGACAGTGAATAGTAA | 2.74 | 4.83 | 4.36 | 2.27 | 2.94 | 2.64 | 0.373 |  | 1.07
45 | CCTTACGGGTCACTGACAGGTTAGAGCATTTGGA | 3.12 | 5.7 | 4.77 | 1.55 | 5.51 | 2.68 | 0.0773 | 3.33 | 0.83
46 | TCATATAGGTAAAAGGTGAAAATCGGTGTGGTAA | 1.58 | 2.04 | 0.775 | 1.69 | 3.08 | 1.56 | 0.242 | 1.65 | 0.627
47 | ACAGACAGGTGATGAAAGTAACTCAGGCTATCAT | -0.49 | 0.123 | 0.169 | -0.387 | 0.297 | -0.0258 | -0.579 | -0.184 | -0.942
48 | ATCGAAAAGTCGAGGTGAGTATAGAGAAAGGGAA | 0.0212 | 0.371 | 0.476 | -0.67 | 0.323 | 1.17 | 0.201 | -0.237 | -0.198
49 | CAAACTAGGTCACCGGAAGGTGAAAGTCCGCATG | 4.38 | 6.41 | 5.87 | 1.3 | 4.7 | 4.01 | 2.37 |  | 0.904
50 | ATCTCTAGGCAAAGTTCAGTGAAAGATCGATAGA | 2.14 | 1.79 | 2.42 | 1.24 | 1.06 | 0.452 | -0.26 | 1.06 | 1.48
51 | GTGACTGGGGCATCAGCAGGTTACCATAACTTAA | 1.3 | 1.36 | 0.86 | -0.0186 | 0.481 | 1.09 | 0.198 | 0.163 | -0.0019
52 | CCTACTGGGCCAAAGCTCATTGATTCCAATGCTC | -0.417 | -0.161 | -0.172 | -0.0907 | -0.521 | -0.58 | -0.358 | -0.593 | -0.874
